Results as given in PubChem BioAssay (NCATS).
Results filed as inconclusive are left out. Unless noted, the call rests on the fitted dose curve; in most records, active means well fitted curve in either direction with a large enough effect (not every such curve was filed as active); inconclusive means small, poorly fitted or top-dose-only effect, or another doubt; inactive means flat fitted curve, though single readings scatter.

Tests used:
[1] = AP1 Signaling Pathway (AID 357); settings: ME-180 AP-1-bla reporter, EGF-induced, beta-lactamase ratio, 5 h; at 17.2 µM (top of the series) unless noted;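 further: ME-180 reporter cells stimulated with EGF at its EC50 level; on the % scale 0 is the no-effect control and ±100 the full control effect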
In short: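 First, ME-180 AP-1-bla cells were cultured overnight at 37 °C in low-serum Opti-MEM. Next, titrated compounds with EC50 EGF were incubated 5 hours. Finally, CCF4 was added for 2.5 hours and the 460/530 nm ratio recorded.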

[2] = NFAT Signaling Pathway (AID 444); settings: Jurkat NFAT-bla M1, carbachol, beta-lactamase ratio, 5 h; at 17.2 µM (top of the series) unless noted;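 further: carbachol stimulus at about its EC50 of 1 µM final; on the % scale 0 is the no-effect control and ±100 the full control effect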
In short: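 Jurkat cells carrying an NFAT-driven β-lactamase reporter and co-transfected muscarinic M1 receptor were treated with compound plus carbachol (1 uM final, an EC50 level) for 5 h at 37 °C. CCF4 loading followed for 1 h at RT; 460/530 nm ratio gave %activity.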

[3] = Stat Signaling Pathway (AID 446); settings: ME-180 (cervical carcinoma) SIE beta-lactamase reporter, IL-6 stimulated, 5 h; at 17.2 µM (top of the series) unless noted;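 further: ME-180 cervical cancer cells given 40 pM IL-6 alongside compound; SIE-controlled beta-lactamase reporter measured as 460/530 nm FRET emission ratio; on the % scale 0 is the no-effect control and ±100 the full control effect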
In short: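 IL-6/STAT signaling read in ME-180 cells via an SIE beta-lactamase reporter. Stimulus was 40 pM IL-6 (its AC50) for 5 hrs, so both activation and inhibition register.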

[4] = biological target: Glucocorticoid receptor (Homo sapiens) (UniProt P04150); assay: GR-GFP Redistribution (AID 450;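 active means compounds whose dose series gives a full or clear partial fitted curve of increased nuclear translocation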; further: potency means the concentration at half of the fitted maximal effect)
Chain of Glucocorticoid receptor (Homo sapiens) (P04150 whole entry, looked up): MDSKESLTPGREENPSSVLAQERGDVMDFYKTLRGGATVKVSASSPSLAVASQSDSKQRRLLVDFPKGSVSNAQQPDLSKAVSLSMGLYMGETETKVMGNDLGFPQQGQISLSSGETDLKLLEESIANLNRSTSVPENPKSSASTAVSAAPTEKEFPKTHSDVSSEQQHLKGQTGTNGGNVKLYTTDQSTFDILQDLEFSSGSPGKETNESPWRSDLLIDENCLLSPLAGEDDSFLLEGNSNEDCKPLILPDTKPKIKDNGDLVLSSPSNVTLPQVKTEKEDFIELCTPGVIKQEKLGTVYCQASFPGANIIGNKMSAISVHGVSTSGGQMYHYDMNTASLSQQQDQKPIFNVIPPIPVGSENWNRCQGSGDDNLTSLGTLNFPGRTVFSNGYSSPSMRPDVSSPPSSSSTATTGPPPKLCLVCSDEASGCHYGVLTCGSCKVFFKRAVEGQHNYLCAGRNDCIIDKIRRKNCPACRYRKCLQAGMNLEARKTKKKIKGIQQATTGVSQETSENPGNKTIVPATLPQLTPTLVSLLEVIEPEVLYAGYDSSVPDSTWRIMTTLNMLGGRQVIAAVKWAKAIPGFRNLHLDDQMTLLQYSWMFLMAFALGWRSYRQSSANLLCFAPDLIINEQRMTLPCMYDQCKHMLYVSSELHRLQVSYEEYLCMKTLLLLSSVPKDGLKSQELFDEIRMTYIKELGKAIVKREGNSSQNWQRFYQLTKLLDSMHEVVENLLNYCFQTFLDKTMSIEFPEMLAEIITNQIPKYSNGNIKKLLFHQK

COc1ccc(/C(O)=C2/C(=O)C(=O)N(c3ncccn3)C2c2ccc(OC)c(OC)c2)cc1 (configuration not stated)
inactive: activity change, negative = inhibition [1] 10.2% | activity change, negative = inhibition [2] -0.912% | activity, negative = inhibition [3] -6.81% | Potency [4] > 20.6 µM

O=C(c1ccc(-n2cnnn2)cc1)N1CCOCC1
inactive: activity change, negative = inhibition [1] 10.3% | activity change, negative = inhibition [2] -0.0644% | activity, negative = inhibition [3] 12.1% | Potency [4] > 20.6 µM

Cc1nn(CC(=O)N2CCOCC2)c(=O)c2ccccc12
inactive: activity change, negative = inhibition [1] 10.7% | activity change, negative = inhibition [2] 8.23% | activity, negative = inhibition [3] 1.28% | Potency [4] > 20.6 µM

CCCC(=O)Nn1cnc2c(c1=O)C1(CCCC1)Cc1ccccc1-2
inactive: activity change, negative = inhibition [1] -5.55% | activity change, negative = inhibition [2] -0.237% | activity, negative = inhibition [3] -0.176% | Potency [4] > 20.6 µM

CCCC1Cc2c(sc3ncnc(N)c23)CO1 (configuration not stated)
inactive: activity change, negative = inhibition [1] -16.4% | activity change, negative = inhibition [2] -5.16% | activity, negative = inhibition [3] -9.41% | Potency [4] > 20.6 µM

Cc1cc(C)nc(N(C#N)S(=O)(=O)c2ccccc2Cl)n1
inactive: activity change, negative = inhibition [1] 0.835% | activity change, negative = inhibition [2] -12.4% | activity, negative = inhibition [3] -19.9% | Potency [4] > 20.6 µM

CCC(NC(=O)Nc1ccc(O)cc1)(C(F)(F)F)C(F)(F)F
inactive: activity change, negative = inhibition [1] -8.11% | activity change, negative = inhibition [2] 8.99% | activity, negative = inhibition [3] -7.48% | Potency [4] > 20.6 µM

CC(C)C(C(=O)Nc1ncn[nH]1)N1C(=O)c2ccccc2C1=O (configuration not stated)
inactive: activity change, negative = inhibition [1] 21.4% | activity change, negative = inhibition [2] -9.04% | activity, negative = inhibition [3] -1.14% | Potency [4] > 20.6 µM

CCc1cc2c(=O)c(-c3cscn3)coc2cc1O
inactive: activity change, negative = inhibition [1] -3.15% | activity change, negative = inhibition [2] -8.09% | activity, negative = inhibition [3] -14.6% | Potency [4] > 20.6 µM

N#CC1(P(=O)(c2ccccc2)c2ccccc2)CC1
inactive: activity change, negative = inhibition [1] 0.213% | activity change, negative = inhibition [2] -2.17% | activity, negative = inhibition [3] 1.75% | Potency [4] > 20.6 µM

CC(=O)NC(=O)Nc1sc(=S)n(C)c1C
inactive: activity change, negative = inhibition [1] -0.255% | activity change, negative = inhibition [2] 15.7% | activity, negative = inhibition [3] 1.93% | Potency [4] > 20.6 µM

C=CCn1cnc2c(c1=O)c1nc3ccccc3nc1n2-c1ccc(Cl)cc1
inactive: activity change, negative = inhibition [1] 8.09% | activity change, negative = inhibition [2] -0.571% | activity, negative = inhibition [3] -1.17% | Potency [4] > 20.6 µM

O=C(Nc1nccs1)NC(C(F)(F)F)C(F)(F)F
inactive: activity change, negative = inhibition [1] -10.3% | activity change, negative = inhibition [2] 9.14% | activity, negative = inhibition [3] 10.4% | Potency [4] > 20.6 µM

CCCOc1ccc(CSC(CC(=O)O)C(=O)O)cc1 (configuration not stated)
inactive: activity change, negative = inhibition [1] 4.79% | activity change, negative = inhibition [2] 13.3% | activity, negative = inhibition [3] 6.22% | Potency [4] > 20.6 µM

CSC1=C(C#N)C(c2ccc(C)s2)CC(=O)N1 (configuration not stated)
inactive: activity change, negative = inhibition [1] -7.45% | activity change, negative = inhibition [2] -2.53% | activity, negative = inhibition [3] 7.78% | Potency [4] > 20.6 µM

COc1cc(C)nc(Oc2ccc(=O)[nH]n2)n1
inactive: activity change, negative = inhibition [1] 16.4% | activity change, negative = inhibition [2] -26.6% | activity, negative = inhibition [3] 13.6% | Potency [4] > 20.6 µM

CCC(=O)Nc1ccc(-c2nnc(-c3ccccc3)o2)cc1
inactive: activity change, negative = inhibition [1] 0.816% | activity change, negative = inhibition [2] 4.89% | activity, negative = inhibition [3] -0.000551% | Potency [4] > 20.6 µM

COc1cccc(NC(=O)CC2SC(=Nc3ccccc3)NC2=O)c1 (configuration not stated)
inactive: activity change, negative = inhibition [1] -10.5% | activity change, negative = inhibition [2] 2.42% | activity, negative = inhibition [3] -17.8% | Potency [4] > 20.6 µM
